Holding throughout (assay): DAPPL (digital affinity profiling via proximity ligation, sequencing); 10 mM Tris-HCl pH 7.5, 50 mM NaCl, 1 mM DTT, 4% glycerol, room temperature, 30 min; GST-TFs on glutathione beads, 16-mer random dsDNA library, 0.1% formaldehyde crosslink after washing; high values mean tight binding
One assay addresses T1, FEV (Homo sapiens, UniProt Q99581 1-238).
T1 sequence: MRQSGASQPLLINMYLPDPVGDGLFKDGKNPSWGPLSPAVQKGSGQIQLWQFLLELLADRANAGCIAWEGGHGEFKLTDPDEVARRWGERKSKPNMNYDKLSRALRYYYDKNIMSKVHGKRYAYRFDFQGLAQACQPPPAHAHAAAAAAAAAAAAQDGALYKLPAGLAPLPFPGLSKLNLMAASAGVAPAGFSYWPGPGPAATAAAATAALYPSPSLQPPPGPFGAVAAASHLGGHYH
Particulars: protein: recombinant; tags: N-terminal GST; dsDNA, one strand shown. The gist of the method: (§1)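 Yeast served to express human transcription factors as GST fusions, which were then captured on glutathione beads and labelled with DNA barcodes. Pooled with a tag-only sample, they were incubated with 200 nmole of a 16-mer random double-stranded DNA library for 30 min at room temperature in Tris/NaCl/DTT/glycerol buffer, washed, crosslinked with 0.1% formaldehyde, ligated by proximity, amplified by PCR and sequenced. Dividing each hexamer's read frequency for a factor by its frequency for the tag-only sample gives the binding signal.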

The target of another assay is ETV5 (Homo sapiens, UniProt P41161 1-510). The conditions noted are these: protein: recombinant; tags: N-terminal GST; dsDNA, one strand shown. Put shortly: as §1
ETV5, sequence (P41161 whole entry): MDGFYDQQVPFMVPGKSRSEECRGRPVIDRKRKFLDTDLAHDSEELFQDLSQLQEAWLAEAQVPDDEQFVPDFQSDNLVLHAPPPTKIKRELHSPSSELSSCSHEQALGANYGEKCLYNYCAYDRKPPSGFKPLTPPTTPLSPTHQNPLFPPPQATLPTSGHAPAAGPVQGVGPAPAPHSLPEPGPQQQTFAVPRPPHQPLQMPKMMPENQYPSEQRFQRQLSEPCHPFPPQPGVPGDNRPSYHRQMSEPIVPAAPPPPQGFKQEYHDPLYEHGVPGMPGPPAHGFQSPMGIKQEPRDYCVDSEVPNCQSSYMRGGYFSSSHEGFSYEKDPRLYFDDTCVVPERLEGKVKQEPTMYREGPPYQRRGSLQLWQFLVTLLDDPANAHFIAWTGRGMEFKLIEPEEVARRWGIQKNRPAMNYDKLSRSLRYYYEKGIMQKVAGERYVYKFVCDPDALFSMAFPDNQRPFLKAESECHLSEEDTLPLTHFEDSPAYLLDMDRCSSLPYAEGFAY
A further assay deals with HSF1 (Homo sapiens, UniProt Q00613 1-529). Particulars: protein: recombinant; tags: N-terminal GST; chain copies: 3; dsDNA, one strand shown. Put shortly: as §1
HSF1, sequence (Q00613 whole entry): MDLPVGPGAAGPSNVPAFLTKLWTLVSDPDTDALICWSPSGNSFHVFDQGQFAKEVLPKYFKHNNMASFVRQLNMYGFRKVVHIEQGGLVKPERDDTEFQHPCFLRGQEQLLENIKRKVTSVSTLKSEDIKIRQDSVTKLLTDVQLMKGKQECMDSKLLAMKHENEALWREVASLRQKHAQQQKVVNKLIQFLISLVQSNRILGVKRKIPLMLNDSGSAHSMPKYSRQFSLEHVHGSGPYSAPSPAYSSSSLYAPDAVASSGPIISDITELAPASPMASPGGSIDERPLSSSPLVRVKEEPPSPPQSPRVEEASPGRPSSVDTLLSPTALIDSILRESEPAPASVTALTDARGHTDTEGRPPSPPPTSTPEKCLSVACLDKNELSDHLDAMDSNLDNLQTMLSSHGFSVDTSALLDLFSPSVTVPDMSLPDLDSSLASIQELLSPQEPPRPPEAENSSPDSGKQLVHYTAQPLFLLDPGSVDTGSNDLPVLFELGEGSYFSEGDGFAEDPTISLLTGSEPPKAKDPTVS
Another assay concerns the target T2, SPIC (Homo sapiens, UniProt Q8N5J4 1-248).
T2 sequence: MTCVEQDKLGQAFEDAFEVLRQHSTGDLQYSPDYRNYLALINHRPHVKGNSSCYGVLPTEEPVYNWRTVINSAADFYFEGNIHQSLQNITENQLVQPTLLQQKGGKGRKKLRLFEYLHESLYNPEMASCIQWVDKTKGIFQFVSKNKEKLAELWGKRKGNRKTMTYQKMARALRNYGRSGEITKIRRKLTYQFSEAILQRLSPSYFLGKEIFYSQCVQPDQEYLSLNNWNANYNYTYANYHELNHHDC
Particulars: protein: recombinant; tags: N-terminal GST; dsDNA, one strand shown. The gist of the method: as §1

Another assay addresses ELF4 (Homo sapiens, UniProt Q99607 1-663). Particulars: protein: recombinant; tags: N-terminal GST; dsDNA, one strand shown. The gist of the method: as §1
Another assay has as its target T3, ELK4 (Homo sapiens, UniProt P28324-2 1-405).
T3 sequence: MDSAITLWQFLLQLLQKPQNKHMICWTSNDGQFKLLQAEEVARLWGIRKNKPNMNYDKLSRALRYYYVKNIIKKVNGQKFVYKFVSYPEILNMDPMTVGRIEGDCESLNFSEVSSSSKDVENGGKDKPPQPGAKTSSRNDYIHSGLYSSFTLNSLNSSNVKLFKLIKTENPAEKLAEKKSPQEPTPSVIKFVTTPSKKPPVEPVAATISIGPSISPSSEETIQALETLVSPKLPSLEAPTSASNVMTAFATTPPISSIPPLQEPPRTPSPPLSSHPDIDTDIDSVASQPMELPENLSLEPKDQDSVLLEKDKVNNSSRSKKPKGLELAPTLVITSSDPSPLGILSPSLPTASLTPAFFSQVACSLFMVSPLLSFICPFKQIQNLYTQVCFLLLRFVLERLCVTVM
Particulars: protein: recombinant; tags: N-terminal GST; dsDNA, one strand shown. Put shortly:
as §1

Another assay has as its target T4, ETV2 (Homo sapiens, UniProt O00321 1-342).
T4 sequence: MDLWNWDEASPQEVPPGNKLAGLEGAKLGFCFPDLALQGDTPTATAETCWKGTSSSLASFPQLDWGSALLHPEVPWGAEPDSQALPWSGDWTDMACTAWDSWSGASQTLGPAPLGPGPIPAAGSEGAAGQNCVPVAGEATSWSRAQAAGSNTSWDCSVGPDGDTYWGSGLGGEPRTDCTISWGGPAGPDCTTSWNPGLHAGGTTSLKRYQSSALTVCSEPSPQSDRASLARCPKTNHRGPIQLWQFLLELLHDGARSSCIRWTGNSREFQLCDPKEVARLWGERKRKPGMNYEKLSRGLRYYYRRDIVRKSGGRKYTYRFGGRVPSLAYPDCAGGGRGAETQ
Particulars: protein: recombinant; tags: N-terminal GST; dsDNA, one strand shown. The gist of the method: as §1

A further assay deals with T5, ELF3 (Homo sapiens, UniProt P78545 1-371).
T5 sequence: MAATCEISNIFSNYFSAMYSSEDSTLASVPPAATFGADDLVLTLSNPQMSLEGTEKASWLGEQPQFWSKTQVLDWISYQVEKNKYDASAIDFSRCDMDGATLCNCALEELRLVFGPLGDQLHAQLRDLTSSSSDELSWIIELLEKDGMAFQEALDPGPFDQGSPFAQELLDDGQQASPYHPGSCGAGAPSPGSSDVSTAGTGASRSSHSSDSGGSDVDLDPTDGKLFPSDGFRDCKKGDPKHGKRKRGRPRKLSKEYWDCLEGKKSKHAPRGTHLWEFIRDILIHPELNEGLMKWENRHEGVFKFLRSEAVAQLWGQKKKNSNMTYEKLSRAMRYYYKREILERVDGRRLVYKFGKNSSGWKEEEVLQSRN
The conditions noted are these: protein: recombinant; tags: N-terminal GST; dsDNA, one strand shown. Put shortly: as §1

The target in the next assay is CRX (Homo sapiens, UniProt O43186 1-299). The conditions noted are these: protein: recombinant; tags: N-terminal GST; dsDNA, one strand shown. Put shortly: as §1
CRX, sequence (O43186 whole entry): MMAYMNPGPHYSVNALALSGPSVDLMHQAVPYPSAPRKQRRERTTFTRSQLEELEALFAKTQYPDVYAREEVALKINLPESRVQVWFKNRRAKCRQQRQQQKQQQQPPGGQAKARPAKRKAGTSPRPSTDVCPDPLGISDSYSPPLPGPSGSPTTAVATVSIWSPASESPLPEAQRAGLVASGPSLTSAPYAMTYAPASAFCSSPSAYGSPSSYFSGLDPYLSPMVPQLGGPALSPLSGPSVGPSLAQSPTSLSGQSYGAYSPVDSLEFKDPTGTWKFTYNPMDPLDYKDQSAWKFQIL
In another assay the target is ETV1 (Homo sapiens, UniProt P50549 1-477). Particulars: protein: recombinant; tags: N-terminal GST; dsDNA, one strand shown. Put shortly:
as §1

The target of a further assay is T6, ERF (Homo sapiens, UniProt P50548 1-548).
T6 sequence: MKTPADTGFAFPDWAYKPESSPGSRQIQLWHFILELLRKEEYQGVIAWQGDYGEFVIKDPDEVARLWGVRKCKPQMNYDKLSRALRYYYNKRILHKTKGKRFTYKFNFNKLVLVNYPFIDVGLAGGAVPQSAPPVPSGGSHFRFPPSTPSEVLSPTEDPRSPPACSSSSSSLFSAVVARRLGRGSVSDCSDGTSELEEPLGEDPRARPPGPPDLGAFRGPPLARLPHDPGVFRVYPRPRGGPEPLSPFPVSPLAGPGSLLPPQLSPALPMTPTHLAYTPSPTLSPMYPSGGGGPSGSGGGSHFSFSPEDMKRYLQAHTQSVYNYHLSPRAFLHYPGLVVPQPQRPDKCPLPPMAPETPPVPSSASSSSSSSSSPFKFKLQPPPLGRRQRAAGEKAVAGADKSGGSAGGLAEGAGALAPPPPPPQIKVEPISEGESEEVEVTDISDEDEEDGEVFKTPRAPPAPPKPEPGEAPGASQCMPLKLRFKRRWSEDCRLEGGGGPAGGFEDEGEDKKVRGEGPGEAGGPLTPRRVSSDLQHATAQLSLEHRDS
Particulars: protein: recombinant; tags: N-terminal GST; dsDNA, one strand shown. The gist of the method: as §1

Another assay concerns the target T7, ETV3L (Homo sapiens, UniProt Q6ZN32 1-361).
T7 sequence: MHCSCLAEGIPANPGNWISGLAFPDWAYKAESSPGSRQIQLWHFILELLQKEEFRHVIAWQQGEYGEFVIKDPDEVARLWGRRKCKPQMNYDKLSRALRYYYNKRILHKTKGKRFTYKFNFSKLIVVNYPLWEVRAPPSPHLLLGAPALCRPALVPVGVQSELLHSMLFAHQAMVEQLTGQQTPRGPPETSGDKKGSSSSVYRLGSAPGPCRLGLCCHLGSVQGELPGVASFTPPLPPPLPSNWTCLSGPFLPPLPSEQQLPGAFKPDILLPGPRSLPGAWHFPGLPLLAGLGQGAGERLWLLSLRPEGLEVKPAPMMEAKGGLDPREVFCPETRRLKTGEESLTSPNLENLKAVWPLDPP
The conditions noted are these: protein: recombinant; tags: N-terminal GST; dsDNA, one strand shown. The gist of the method: as §1

In the next assay the target is T8, ETS2 (Homo sapiens, UniProt P15036 1-469).
T8 sequence: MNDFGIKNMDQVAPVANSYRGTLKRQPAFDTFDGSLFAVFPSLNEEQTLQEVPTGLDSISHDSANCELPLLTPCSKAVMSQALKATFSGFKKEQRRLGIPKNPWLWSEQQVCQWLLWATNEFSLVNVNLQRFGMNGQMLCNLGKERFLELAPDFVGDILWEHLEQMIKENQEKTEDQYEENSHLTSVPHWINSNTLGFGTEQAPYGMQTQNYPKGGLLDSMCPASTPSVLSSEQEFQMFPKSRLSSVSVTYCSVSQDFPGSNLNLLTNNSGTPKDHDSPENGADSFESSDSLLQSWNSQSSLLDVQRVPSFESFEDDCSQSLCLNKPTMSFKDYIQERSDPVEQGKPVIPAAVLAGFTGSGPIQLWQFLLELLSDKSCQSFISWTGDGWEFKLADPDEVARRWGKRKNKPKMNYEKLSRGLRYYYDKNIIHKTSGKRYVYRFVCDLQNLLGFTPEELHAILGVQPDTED
The conditions noted are these: protein: recombinant; tags: N-terminal GST; dsDNA, one strand shown. Put shortly: as §1

Another assay deals with T9, SPDEF (Homo sapiens, UniProt O95238 1-335).
T9 sequence: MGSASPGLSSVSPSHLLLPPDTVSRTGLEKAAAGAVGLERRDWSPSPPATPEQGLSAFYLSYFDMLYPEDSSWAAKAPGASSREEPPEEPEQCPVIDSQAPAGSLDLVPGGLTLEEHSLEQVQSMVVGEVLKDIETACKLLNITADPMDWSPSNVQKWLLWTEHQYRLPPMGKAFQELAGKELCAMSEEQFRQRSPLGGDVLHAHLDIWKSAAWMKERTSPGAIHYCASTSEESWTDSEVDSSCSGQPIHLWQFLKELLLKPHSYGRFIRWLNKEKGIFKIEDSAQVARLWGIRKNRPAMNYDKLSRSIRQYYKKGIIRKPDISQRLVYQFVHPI
Particulars: protein: recombinant; tags: N-terminal GST; dsDNA, one strand shown. Put shortly: as §1

The next assay addresses T10, ETV7 (Homo sapiens, UniProt Q9Y603 1-341).
T10 sequence: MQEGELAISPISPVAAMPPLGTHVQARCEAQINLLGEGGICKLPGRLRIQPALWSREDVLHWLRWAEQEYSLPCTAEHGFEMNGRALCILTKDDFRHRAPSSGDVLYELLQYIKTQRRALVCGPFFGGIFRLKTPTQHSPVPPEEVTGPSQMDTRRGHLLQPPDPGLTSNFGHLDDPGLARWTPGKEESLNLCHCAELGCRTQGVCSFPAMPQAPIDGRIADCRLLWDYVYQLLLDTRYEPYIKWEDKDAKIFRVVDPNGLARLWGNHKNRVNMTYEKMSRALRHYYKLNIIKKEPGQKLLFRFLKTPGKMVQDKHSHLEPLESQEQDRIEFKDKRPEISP
Particulars: protein: recombinant; tags: N-terminal GST; dsDNA, one strand shown. The gist of the method: as §1

The target in another assay is T11, ELF5 (Homo sapiens, UniProt Q9UKW6-2 1-255).
T11 sequence: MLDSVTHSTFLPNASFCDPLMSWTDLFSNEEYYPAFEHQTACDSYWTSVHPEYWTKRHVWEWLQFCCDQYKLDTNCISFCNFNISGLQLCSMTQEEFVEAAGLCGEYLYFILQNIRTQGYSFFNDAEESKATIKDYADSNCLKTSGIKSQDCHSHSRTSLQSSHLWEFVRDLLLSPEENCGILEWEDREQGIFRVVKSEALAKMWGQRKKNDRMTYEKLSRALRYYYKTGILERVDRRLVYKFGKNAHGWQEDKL
Particulars: protein: recombinant; tags: N-terminal GST; dsDNA, one strand shown. The gist of the method: as §1

The target of a further assay is T12, ETV3 (Homo sapiens, UniProt P41162-2 1-143).
T12 sequence: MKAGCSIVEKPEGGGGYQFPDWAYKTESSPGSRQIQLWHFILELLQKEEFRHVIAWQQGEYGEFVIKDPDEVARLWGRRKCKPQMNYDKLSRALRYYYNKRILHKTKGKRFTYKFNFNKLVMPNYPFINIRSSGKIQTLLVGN
The conditions noted are these: protein: recombinant; tags: N-terminal GST; dsDNA, one strand shown. The gist of the method: as §1

The target in the next assay is ETV6 (Homo sapiens, UniProt P41212 1-452). The conditions noted are these: protein: recombinant; tags: N-terminal GST; dsDNA, one strand shown. Put shortly:
as §1

ETV1, sequence (P50549 whole entry): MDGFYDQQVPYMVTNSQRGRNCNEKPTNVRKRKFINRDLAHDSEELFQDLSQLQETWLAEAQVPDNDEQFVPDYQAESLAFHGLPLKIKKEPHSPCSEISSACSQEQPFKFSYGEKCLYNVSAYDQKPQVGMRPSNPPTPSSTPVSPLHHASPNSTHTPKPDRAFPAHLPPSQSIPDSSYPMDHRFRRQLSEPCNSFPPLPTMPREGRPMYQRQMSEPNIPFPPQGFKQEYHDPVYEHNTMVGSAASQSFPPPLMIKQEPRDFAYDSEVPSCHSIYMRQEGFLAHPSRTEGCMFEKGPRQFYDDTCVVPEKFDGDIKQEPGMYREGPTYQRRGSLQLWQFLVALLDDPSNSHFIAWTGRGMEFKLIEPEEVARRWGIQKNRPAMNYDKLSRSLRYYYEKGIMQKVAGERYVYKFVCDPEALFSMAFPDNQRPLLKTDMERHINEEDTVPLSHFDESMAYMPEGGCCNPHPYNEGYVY
ETV6, sequence (P41212 whole entry): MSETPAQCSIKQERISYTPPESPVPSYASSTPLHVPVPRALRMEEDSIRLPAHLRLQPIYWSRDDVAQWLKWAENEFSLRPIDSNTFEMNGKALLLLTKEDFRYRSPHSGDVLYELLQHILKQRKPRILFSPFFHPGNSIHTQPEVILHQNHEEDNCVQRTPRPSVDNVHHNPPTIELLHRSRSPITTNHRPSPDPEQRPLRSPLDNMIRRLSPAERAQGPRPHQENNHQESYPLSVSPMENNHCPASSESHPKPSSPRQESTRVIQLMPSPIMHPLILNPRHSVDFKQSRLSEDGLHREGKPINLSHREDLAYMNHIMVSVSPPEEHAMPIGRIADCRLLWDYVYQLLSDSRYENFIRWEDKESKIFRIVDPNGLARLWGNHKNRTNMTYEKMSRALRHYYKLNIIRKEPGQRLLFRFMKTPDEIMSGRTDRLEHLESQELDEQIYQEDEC
ELF4, sequence (Q99607 whole entry): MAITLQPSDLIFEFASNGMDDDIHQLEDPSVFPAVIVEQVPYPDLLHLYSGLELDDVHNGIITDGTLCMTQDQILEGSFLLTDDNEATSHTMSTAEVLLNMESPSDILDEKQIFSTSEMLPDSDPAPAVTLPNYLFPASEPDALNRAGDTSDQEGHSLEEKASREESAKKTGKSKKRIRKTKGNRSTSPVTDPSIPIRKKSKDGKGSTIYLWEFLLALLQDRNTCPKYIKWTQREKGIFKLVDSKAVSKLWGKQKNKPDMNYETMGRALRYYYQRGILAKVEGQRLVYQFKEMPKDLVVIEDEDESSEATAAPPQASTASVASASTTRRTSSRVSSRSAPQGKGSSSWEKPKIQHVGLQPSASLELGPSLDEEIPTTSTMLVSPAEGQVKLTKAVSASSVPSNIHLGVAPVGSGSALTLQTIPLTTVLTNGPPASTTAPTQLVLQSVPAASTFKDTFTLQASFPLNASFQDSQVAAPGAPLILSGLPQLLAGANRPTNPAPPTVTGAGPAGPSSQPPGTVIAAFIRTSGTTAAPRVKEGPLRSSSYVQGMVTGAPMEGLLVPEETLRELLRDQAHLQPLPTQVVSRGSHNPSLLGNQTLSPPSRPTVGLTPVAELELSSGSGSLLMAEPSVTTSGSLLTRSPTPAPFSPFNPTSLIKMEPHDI

For TTAGTT, the binding signal with FEV was 1.2 fold enrichment (6-mer frequency, TF over GST control); in the assay with ETV5, 1.25 fold enrichment (6-mer frequency, TF over GST control); in the assay with HSF1, 1.68 fold enrichment (6-mer frequency, TF over GST control); in the assay with SPIC, 1.28 fold enrichment (6-mer frequency, TF over GST control); with ELF4, 1.37 fold enrichment (6-mer frequency, TF over GST control); with ELK4, 1.32 fold enrichment (6-mer frequency, TF over GST control). Moreover, the binding signal is 1.37 fold enrichment (6-mer frequency, TF over GST control) in the assay with ETV2; 1.25 fold enrichment (6-mer frequency, TF over GST control) with ELF3; 2.25 fold enrichment (6-mer frequency, TF over GST control) with CRX; 1.33 fold enrichment (6-mer frequency, TF over GST control) with ETV1; 1.37 fold enrichment (6-mer frequency, TF over GST control) with ERF; 1.35 fold enrichment (6-mer frequency, TF over GST control) with ETV3L. In addition, the binding signal with ETS2 is 1.23 fold enrichment (6-mer frequency, TF over GST control); with SPDEF, 1.38 fold enrichment (6-mer frequency, TF over GST control); with ETV7, 1.25 fold enrichment (6-mer frequency, TF over GST control); with ELF5 it was 1.24 fold enrichment (6-mer frequency, TF over GST control); with ETV3, 1.45 fold enrichment (6-mer frequency, TF over GST control); with ETV6, 1.38 fold enrichment (6-mer frequency, TF over GST control).

For the origin of these results see PMC7862700, “An all-to-all approach to the identification of sequence-specific readers for epigenetic DNA modifications on cytosine”.
